Measurements taken from PubChem BioAssay (NCI).
This is part of a sample that, as a whole, favours compounds with a hit. Of some 83,000 tested, about 20% had one in any assay.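 In brief: 96-well plates, 48 h treatment, single concentration, percent growth endpoint.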 Values without a mark were called inactive. Active and inactive are the calls of the source. The calls were made as follows: active = growth percent below 10; inactive = the rest.

Columns and labels:
Assay in all cases: NCI-60 one-dose screen, 48 h (100 = growth as untreated, 0 = no growth, -100 = all killed)
Settings in all cases: 10 µM unless noted
[1] = test system: NCI-H23 lung
[2] = test system: NCI-H226 lung
[3] = test system: NCI-H322M lung
[4] = test system: HOP-62 NSCLC
[5] = test system: NCI-H460 lung
[6] = test system: HOP-92 NSCLC
[7] = test system: NCI-H522 lung
[8] = test system: A549/ATCC NSCLC
[9] = test system: 786-0 renal
[10] = test system: COLO 205 colon
[11] = test system: DU-145 prostate
[12] = test system: K-562 leukemia
[13] = test system: MALME-3M melanoma
[14] = test system: MDA-MB-231 breast
[15] = test system: RXF 393 renal
[16] = test system: SF-268 CNS
[17] = test system: SF-295 CNS
[18] = test system: SF-539 CNS
[19] = test system: UACC-257 melanoma
[20] = test system: M14 melanoma

Row | Structure (SMILES) | growth [1] | growth [2] | growth [3] | growth [4] | growth [5] | growth [6] | growth [7] | growth [8] | growth [9] | growth [10] | growth [11] | growth [12] | growth [13] | growth [14] | growth [15] | growth [16] | growth [17] | growth [18] | growth [19] | growth [20]
1 | C/C(=C(/c1ccccc1)c1ccc(N2C(=O)c3cccc4c(NCc5ccccc5)ccc(c34)C2=O)cc1)c1ccccc1 | 89.8% | 89.1% | 97.6% | 100% | 99.8% | 89% | 93.1% | 92.6% | 103% | 112% | 101% | 85.8% | 96.3% | 96.1% | 112% | 102% | 96.2% | 98.6% | 106% | 89.1%
2 | Fc1ccc2c(c1)c(-c1nc(-c3c[nH]c4ncccc34)cs1)cn2CCCN1CCCCC1 | 84.9% | 80% | 80.6% | 65.3% | 13% | 45.4% | 94.3% | 65.7% | 61.9% | -73.1% (active) | 66.7% | -58.8% (active) | 49.8% | 55.3% | 69.4% | 66.6% | 93.2% | 61.4% | 100% | -81% (active)
3 | Cc1cc(N2CCCC2)nc(N(CCNc2ccnc3cc(Cl)ccc23)Cc2ccco2)n1 | 9.57% (active) | 24.9% | 19.7% | 43.3% | 15.8% | -15% (active) | 49.9% | 48% | 4.55% (active) | 15.9% | 50.3% | -1.93% (active) | 28.2% | 11.7% | -0.497% (active) | 55.5% | 18.8% | -10.7% (active) | 69.8% | -63.2% (active)
4 | C#CCn1c(C)cc(C)c(C#N)c1=O | 107% | 114% | 103% | 109% | 107% | 98.3% | 103% | 104% | 99.9% | 110% | 110% | 103% | 96.9% | 101% | 124% | 98.3% | 99.7% | 97.7% | 103% | 106%
5 | Cc1cccc(C)c1NC(=O)CSC(=S)N1CCCCC1 | 88.7% | 109% | 82.7% | 107% | 106% | 107% | 92% | 101% | 92.6% | 109% | 108% | 87.5% | 88.4% | 119% | 111% | 96% | 101% | 99.5% | 102% | 102%
6 | CCN1CCN(C(=O)[C@]23CC[C@@H](C)[C@H](C)[C@H]2C2=CC[C@@H]4[C@@]5(C)C/C(=C/c6cccc(OC)c6OC)C(=O)C(C)(C)[C@@H]5CC[C@@]4(C)[C@]2(C)CC3)CC1 | 42.9% | 46.2% | 83.7% | 57.7% | 20.1% | 46.9% | 52.9% | 36.1% | 49.7% | 32.2% | 57.3% | 16.3% | 35.2% | 36.5% | 30.2% | 45.5% | 50.7% | 58.5% | 46.4% | 29.5%
7 | COc1cc2nc(Cl)nc(Nc3cccc(C(=O)/C=C/c4ccc(Cl)cc4)c3)c2cc1OC | 80.9% | 88.1% | 83.1% | 86.8% | 91.3% | 78.3% | 77.6% | 78.2% | 64.8% | 86.9% | 88.2% | 11.3% | 88.2% | 73.7% | 62.7% | 85.7% | 80.6% | 50% | 94% | 70.2%
8 | COc1ccc2c(c1)C(Br)=C(CCO)C2c1ccccc1 (stereo not given) | 95% | 100% | 15.8% | 22.1% | 9.69% (active) | 35.5% | 96.8% | 25.1% | 85.4% | 48.2% | -10.3% (active) | 122% | 90.6% | 56.3% | 20% | 84.3% | 1.56% (active) | 63.7% | 77.6% | 89%
9 | O=c1[nH]c2c3ccncc3cc(-c3cccc(Cl)c3)c2c2cnccc12 | 50.8% | 29.6% | 56.2% | 0.205% (active) | 5.33% (active) | 5.61% (active) | 53.7% | 27.4% | 17.4% | 25.4% | 39.5% | 75% | 69.1% | 35.1% | -16.5% (active) | 53.9% | 31.4% | 2.59% (active) | 49.5% | 55.2%
10 | COc1cc(/C=C2\C(=O)N(CC(O)COc3cc(O)c4c(=O)cc(-c5ccccc5)oc4c3)c3ccccc32)cc(OC)c1O (stereo not given) | 88.8% | 99.7% | 96.5% | 87.9% | 85% | 82.4% | 64.1% | 95.4% | 98% | 113% | 85.6% | 71.4% | 99.1% | 84.6% | 101% | 80% | 95.1% | 88.1% | 110% | 88.7%
11 | Cc1ccnc2c(OCc3ccccc3)cccc12 | 93.5% | 81.9% | 76.4% | 106% | 86.1% | 53.4% | 105% | 93.5% | 96.1% | 113% | 97.1% | 99.2% | 84.4% | 72.1% | 95.1% | 92.5% | 89.9% | 104% | 115% | 93.4%
12 | C=COCCCCCCCCCCCCCCCCCC | 101% | 104% | 137% | 108% | 107% | 75.6% | 97.5% | 79.5% | 102% | 104% | 106% | 119% | 109% | 90.4% | 119% | 101% | 118% | 96.4% | 92.2% | 113%
13 | Cn1cc(-c2csc(-c3cn(CCCN4CCCCC4)c4ccccc34)n2)c2cccnc21 | 84% | 52.7% | 82.7% | -84% (active) | -58.7% (active) | 57.8% | 95.2% | -14.4% (active) | -87.1% (active) | -80% (active) | -52.5% (active) | -70% (active) | -78.6% (active) | -81.4% (active) | -78.6% (active) | -25.6% (active) | 32% | -88.6% (active) | -80.3% (active) | -80.9% (active)
14 | CC1(C)C(=O)/C(=C\c2ccccn2)C[C@]2(C)[C@H]3CC[C@@H]4[C@@H](C(=O)/C=C/c5ccccn5)CC[C@@]4(C)[C@]3(C)CC[C@@H]12 | -49.2% (active) | -33.8% (active) | 21.3% | -26.7% (active) | -36.2% (active) | -31.9% (active) | -23.3% (active) | 5.27% (active) | -69.4% (active) | -34.4% (active) | -77.1% (active) | 0.811% (active) | -35.8% (active) | -60% (active) | -90.7% (active) | 9.75% (active) | -77.9% (active) | -43.5% (active) | 7.39% (active) | 3.45% (active)
15 | COc1ccc(/C=C(\C#N)c2cc3ccccc3n2C(C)=O)cc1 | 88.3% | 102% | 94.6% | 93.3% | 92.4% | 99.2% | 70% | 83.5% | 96.9% | 97.3% | 99.7% | 25.1% | 83.8% | 82% | 88.3% | 97.3% | 84% | 93.8% | 99.6% | 70.7%
